56 sequences from the supplement of paper PMC7726561 can be followed below.

Whole data set: some 1,100 sequences, median “thermal melting temperature (Tm) of peptide-HLA complex” near 58, cut for the lowest 2% near 42. The full list was thinned out, with the lowest values kept by preference.
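Note: lysates heated 10 min at 37–73 °C, complexes pulled down with pan-HLA I antibody, peptide signal by DIA-MS relative to 37 °C, Tm where half the complex is unfolded.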

For this assay, the target named is HLA-A*02:01. Description: thermal melting temperature (Tm) of peptide-HLA complex; higher = more thermostable pHLA complex. The note with it: C1R-A*02:01.
Regarding KLQDQIFNL, the thermal melting temperature stood at 56 °C. The sequence SLQEEIAKL had a thermal melting temperature of 53.4 °C. The result for SMSADVPLV reads 61.3 °C. The result for ALAPGVRAV reads 60.2 °C; that for NIIPYITNV, 51.4 °C; that for SLLDGVVEKL, 55.5 °C. Sequence FLMDFIHQV gave a thermal melting temperature of 62.2 °C. SLAGGLDDMKA returned a thermal melting temperature of 45.1 °C. The result for FLSELTQQL reads 59.5 °C; that for RLQEEINEV, 55.3 °C. On to AMSNLVPPVEL, for which the thermal melting temperature was found to be 53.7 °C. The value for ALSKEGIVAL was 59.5 °C.

In the case of LLQEVEHQL, the thermal melting temperature is 57.8 °C. Sequence WLIEDGKVVTV had a thermal melting temperature of 58.3 °C. The value for GLSTEGIYRV was 60.9 °C; that for RLDEAFDFV was 57 °C. The result for QLLPSIPQL reads 53.7 °C. The value for RLGEAEGLMKV was 56.4 °C; that for VLAPHLTRA was 53 °C.

In the case of TLIDLPGITRV, the thermal melting temperature stood at 56.9 °C. The result for VLADALKSI reads 58.9 °C; that for KLMDPGSLPPL, 57.3 °C. The value for GVIDGHIYAV was 61.7 °C. The result for MLDDRAYLV reads 61.5 °C. The sequence SLFPGKLEV displayed a thermal melting temperature of 60.4 °C. The result for TLFPGKVHSL reads 55.8 °C; that for TLFPVRLLV, 55.8 °C. Take FLDPNNIPKA: the thermal melting temperature was found to be 61.3 °C.

Take YQLEAEFVGV: the thermal melting temperature worked out at 58.7 °C. Sequence YLSPDLSKV had a thermal melting temperature of 61.9 °C. The value for RLGGIPVGV was 55.9 °C. The value for FLDITNPKA was 58.3 °C; that for ALAPAPPQV was 62.1 °C; that for LLSDVRFVL was 54.8 °C.

In turn, HLAIKLEQV yielded a thermal melting temperature of 59.5 °C.

On to KLNATNIEL, for which the thermal melting temperature came to 51.5 °C. The result for ALDRDNFEL reads 47.8 °C; that for FLLEQEKTQAL, 59 °C; that for VLLKARLVPA, 59.7 °C. The result for AMNISVPQV reads 58.1 °C. The result for YPSEFATYL reads 56.5 °C; that for YLPEDFIRVG, 46.8 °C; that for LADETLLKV, 55.2 °C. For the sequence YLPDIIKDQKA, the thermal melting temperature was 55.4 °C. Sequence TLSDLRVYL returned a thermal melting temperature of 64.7 °C. Regarding SILSEVQQA, the thermal melting temperature is 53.3 °C. The value for SLDTQPKKV was 40.4 °C; that for YIYDKDMEII was 57.2 °C.

As to FLDHIIASV, the thermal melting temperature was 61.4 °C. The value for VLLESEQFL was 56.7 °C. Sequence GLLENIPRV displayed a thermal melting temperature of 64.8 °C. KVLEVTEEFGV: the thermal melting temperature was 62.6 °C. The result for QLTNVILHL reads 58.7 °C. The value for KIIEYSVYL was 59.5 °C; that for ILDAGGHNVTI was 54.5 °C; that for VLDEEIAKA was 40.7 °C.
